TbPYK inhibitor: blocks Trypanosoma brucei pyruvate kinase. Q57TT1. TbPYK enzyme, Kinase-Glo Plus ATP luminescence, 45 min. Potency, µM (series often up to 76.8 µM), inactives show top-dose activity, negative = inhibition, usual class: inhibitors. hit rate 0.12% among 410,000. AID 624173; also: potency is read from the fitted curve at half-maximal effect; % is scaled to controls: 0 for no effect and ±100 for the full control effect; nearly all actives have a fitted effect of over 50% in size
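Activity of T. brucei pyruvate kinase was followed by Kinase-Glo Plus luminescence after the enzyme reacted 45 min at room temperature with 130 uM ADP (final) and substrate. Test compounds were added before ADP at multiple concentrations.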
AMA1 RON2 block: inhibitors of Plasmodium falciparum AMA1-RON2 interaction. hit rate 0.2% among 360,000. Potency, µM (series often up to 58.2 µM), for inactives: at the highest dose activity change, negative = inhibition, hits mostly inhibitors. AID 720542. AlphaScreen AMA1-biotinylated RON2 peptide binding;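 also: potency is read from the fitted curve at half-maximal effect; 0% = vehicle wells and -100% = peptide control; nearly all actives have a fitted effect of over 45% in size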
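AMA1 (3D7) with his tag at 25 nM final met compounds first, then biotinylated RON2 peptide at 25 nM; detection used donor plus acceptor beads, 10 µg/mL apiece, read by AlphaScreen after 30 min at room temperature.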
NS1 function inh: inhibitors of influenza NS1 protein function; Potency, µM (series often up to 46.1 µM), for the others: top-dose activity, positive = more growth; hit rate 0.4% among 270,000; AID 2326; calls by dose curve; also: potency is read from the fitted curve at half-maximal effect; actives are rising curves; nearly all actives have a fitted effect of over 50% in size
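Read-out: OD600 growth recovery of NS1-expressing budding yeast. Cells grown overnight at 30C in -URA glucose medium, washed, resuspended and diluted 1:100 in 2% galactose assay medium, pH 6.0. Same strain lacking NS1 served as positive control.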
RE007 growth inh: less growth of the S. pombe RE007 Vpr strain; S. pombe RE007 Vpr strain, BacTiter-Glo ATP luminescence, 24 h; hit rate 0.21% among 360,000; Potency, µM (highest dose often 92.2 µM), without a hit: at the highest dose activity change, negative = less growth, usual class: inhibitors; active = well fitted falling curve with a large enough effect; inconclusive = small, poorly fitted or top-dose-only effect; inactive = no such curve, though single readings can be large or run the other way; also: potency is read from the fitted curve at half-maximal effect; % is scaled to controls: 0 for no effect and ±100 for the full control effect; nearly all actives have a fitted effect of over 50% in size
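Fission yeast RE007 carrying one integrated HIV-1 vpr copy, seeded at OD 0.01 in PMG+AL medium with 23 nL pinned compound. Grown 24 h at 30 degrees; viability read by BacTiter-Glo luminescence after 5 min.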
LmPK inhibitor: blocks Leishmania mexicana pyruvate kinase activity | purified LmPK, Kinase-Glo ATP luminescence, 1 h | Q27686 | Potency, µM (titrated, usually from 57.5 µM), without a hit: top-dose activity change, negative = inhibition, usual class: inhibitors | hit rate 0.37% among 290,000; also: potency is read from the fitted curve at half-maximal effect; % is scaled to controls: 0 for no effect and ±100 for the full control effect
Target sequence (Q27686 whole entry, looked up): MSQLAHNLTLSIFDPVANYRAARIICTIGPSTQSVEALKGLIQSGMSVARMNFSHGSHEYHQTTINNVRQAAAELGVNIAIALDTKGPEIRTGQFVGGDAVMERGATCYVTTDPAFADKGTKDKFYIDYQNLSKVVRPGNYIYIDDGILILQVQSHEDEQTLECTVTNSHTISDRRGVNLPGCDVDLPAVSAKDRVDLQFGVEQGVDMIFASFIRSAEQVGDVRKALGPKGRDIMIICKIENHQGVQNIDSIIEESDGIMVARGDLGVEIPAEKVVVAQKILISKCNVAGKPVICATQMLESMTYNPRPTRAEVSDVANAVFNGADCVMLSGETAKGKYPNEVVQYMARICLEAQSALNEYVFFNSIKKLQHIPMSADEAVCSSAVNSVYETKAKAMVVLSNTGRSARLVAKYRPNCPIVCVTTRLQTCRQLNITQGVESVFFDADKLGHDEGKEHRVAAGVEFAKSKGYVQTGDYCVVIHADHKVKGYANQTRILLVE
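Screened at intermediate enzyme activity to detect both inhibitors and activators: LmPK at 0.1 nM, with a 0.5 nM enzyme column as activation reference. PEP 0.5 mM, ADP 0.1 mM; ATP detected by luminescence after 1 h.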
Flu NS1 inh: influenza NS1 function inhibition validation. shares compounds with NS1 function inh. influenza NS1 function cell assay, 15-point titration. activity change, negative = inhibition, % at 32.9 µM. 1,400 tested, under 10 active. AID 492980; calls by dose curve; also: 0% is about no effect
PR8 titer: influenza virus titer reduction, NS1 project; shares compounds with NS1 function inh; MDCK infected influenza A/PR/8/34, virus titer TCID50; active compounds read low; virus titer (log TCID50), log10 TCID50 at 5 µM; hit rate 30% among 95; call rule not given here
Starred values were filed as active, the others as inactive; ? = inconclusive; / = no result shown; [ ] = dose if it differs, or a comment. Sampled rows, rich in hits. Any-hit rate of the full collection: about 0.92%. Unless noted, calls follow the shape of the dose curve; as a rule, active = well fitted curve in the direction sought with a large enough effect; inconclusive = small, poorly fitted or top-dose-only effect, or another doubt; inactive = no such curve, though single readings can be large; an effect the other way counts as inactive or inconclusive.

SMILES | TbPYK inhibitor | AMA1 RON2 block | NS1 function inh | RE007 growth inh | LmPK inhibitor | Flu NS1 inh | others
CC(C)c1ccccc1-n1c(SCC(=O)N2CCc3ccccc3C2)nc2ccccc2c1=O | 0.1% | -5.2% | 22.4µM* | 8.3% | 1.0% | -7.2
CC(C)[C@@]1(NC(=O)[C@@H]2C[C@@H]3c4cccc5[nH]cc(c45)C[C@H]3N(C)C2)O[C@@]2(O)[C@@H]3CCCN3C(=O)[C@H](Cc3ccccc3)N2C1=O | -1.7% | 0.0% | -0.7% | -1.8%[18.4 µM] | -11.9% | /
O=C1N(Cc2ccccc2Cl)c2ccccc2C1(O)c1c[nH]c2ccccc12 (stereo unspecified) | 0.1% | / | / | / | / | /
COc1ccc(C(=O)c2cn(Cc3cccc(C)c3)c3cc4c(cc3c2=O)OCCO4)cc1OC | -5.0% | / | / | / | / | /
O=c1c2c3nc4ccccc4nc3n(Cc3ccccc3)c2ncn1Cc1ccco1 | -18.2% | -13.0% | 15.8µM* | 29.6% | 2.2% | -14.3
COc1ccc(Br)cc1C1CC(=O)N2CN(Cc3ccccc3)CSC2=C1C#N (stereo unspecified) | ? | 1.1% | 11.2µM* | 5.9% | 7.0% | -15.5
Cc1ccc2c(c1)[C@]13CCCC[C@@H]1[C@@H](C2)N(C)CC3 | -5.4% | / | / | / | / | /
O=C(NC1CCCC1)c1ccc(CSc2nc3cccnc3n2Cc2ccccc2F)cc1 | 2.0% | / | / | / | / | /
Cc1cc(N2C(=O)C(O)=C(C(=O)c3ccc(C)o3)C2c2cccs2)no1 (stereo unspecified) | -15.1% | ? | 11.2µM* | -21.1% | 0.3% | -25.7
O=[N+]([O-])c1ccc(/C=N/n2c(-c3cccnc3)n[nH]c2=S)cc1 | ? | 2.7%[2.32 µM] | 5.5% | -20.0% | 3.8% | /
CCOC(=O)c1c(-c2ccco2)csc1N | 1.1% | -3.7% | 1.26µM* | -20.7% | 2.6% | ?
Cc1ccc(N)cc1O | 0.1% | 11.2% | / | -2.7% | / | /
Cc1cc(C(=O)Nc2nnc(-c3ccccc3)s2)no1 | -22.5% | 5.2% | ? | ? | -25.8% | ?
Cc1ccc(C2=CC(C)(c3ccc(C)cc3)Nc3nc(C(F)(F)F)nn32)cc1 (stereo unspecified) | 0.6% | -7.0% | 1.2% | 18.2% | 1.9% | /
CCOc1cc(/C=N/Nc2nc(-c3cccc(S(=O)(=O)N4CCCC4)c3)cs2)ccc1O | 1.3% | 3.3% | 10µM* | -8.7% | -0.1% | 18.9
Cc1ccc2c(=O)cc(C(=O)N(Cc3ccc(N(C)C)cc3)C3CCS(=O)(=O)C3)oc2c1 (stereo unspecified) | -9.4% | / | / | / | / | /
COc1ccc2nc(SCC(=O)Nc3ccccc3)[nH]c2c1 | -10.0% | -8.7% | ? | 6.6% | 6.6% | -16.5
S=C(Nc1ccc(Oc2ccc(NC(=S)NC3CCCCC3)cc2)cc1)NC1CCCCC1 | -26.9% | 16.1%[2.32 µM] | 11.2µM* | 3.5% | 1.1% | -2.9
Cc1ccc(Nc2nccc(N(C)c3ccc4c(C)n(C)nc4c3)n2)cc1S(N)(=O)=O | -4.7% | / | / | / | / | /
COc1ccc(OC)c(CCNC(=O)c2cc3c(=O)n(C)c4ccccc4c3n2C)c1 | -5.2% | / | / | / | / | /
O=C1N=c2ccc([N+](=O)[O-])cc2=C1c1sc(=O)[nH]c1O | -29.5% | -8.6% | 5.7% | -2.5% | ? | /
Cc1ccc(NS(=O)(=O)c2cccc(C(=O)NCCc3c[nH]c4ccccc34)c2)c(C)c1 | -6.7% | -8.9% | 11.2µM* | -18.3% | 4.5% | 32.1
CCn1c(=O)c2cc(C(=O)N(CC(C)C)CC(C)C)sc2c2ccccc21 | -7.5% | / | / | / | / | /
Nc1cc(N)nc(SCC(=O)N2CCN(S(=O)(=O)c3ccccc3)CC2)n1 | 6.2% | -1.9% | 11.2µM* | 18.4% | 0.9% | 4.5
COc1ccc(OCC(O)Cn2c(NCCO)nc3c2c(=O)n(C)c(=O)n3C)cc1 (stereo unspecified) | -3.6% | / | / | / | / | /
SMILES | TbPYK inhibitor | AMA1 RON2 block | NS1 function inh | RE007 growth inh | LmPK inhibitor | Flu NS1 inh | others
O=C(Cn1cnnn1)N[C@@H]1C(=O)N2C(C(=O)O)=C(CSc3nncs3)CS[C@H]12 | -13.9% | / | / | / | / | /
COc1ccc(N(C)S(=O)(=O)c2cccc(C(=O)OC(C(=O)Nc3cc(C)cc(C)c3)c3ccccc3)c2)cc1 (stereo unspecified) | -9.3% | 3.7% | 8.91µM* | / | 2.3% | 26.5
COC(=O)c1ccc(CS(=O)(=O)c2ccccc2C)o1 | 4.2% | -3.9% | 1µM* | 6.0% | 0.1% | 20.6
CSCC[C@H](NC(=O)[C@H](Cc1ccccc1)n1c(=O)[nH]c2ccccc2c1=O)C(=O)NCC1CCC(C(=O)O)CC1 (stereo partly specified) | 4.5% | -5.0% | 11.2µM* | -4.4% | -2.1% | 13.4
O=C(Nc1ccc(O)c(-c2nc3ccccc3o2)c1)C1(c2ccc([N+](=O)[O-])cc2)CCCC1 | -6.0% | 39.9% | 8.91µM* | -8.1% | -0.7% | -17.0
NC(=S)NNC(=O)c1cccc(Cl)c1 | 4.1% | 46.2% | 3.16µM* | 9.0% | -3.0% | 6.6
COc1ccc2c(c1)c(CC(=O)Nc1cc(C)ccc1C)c(C)n2C(=O)c1ccc(Cl)cc1 | -5.1% | -16.1% | ? | 21.7% | 8.4% | -6.5
Cc1ccc2c(c1)NCC(C(=O)NC1CCCCC1)O2 (stereo unspecified) | -17.4% | 6.5% | 7.94µM* | -11.7% | 1.5% | 0.7
O[C@@H](c1cc(C(F)(F)F)nc2c(Cl)cc(Cl)cc12)C1CCCCN1 (stereo partly specified) | / | / | -3.2% | / | / | /
Cc1sc(NC(=O)Cc2ccc3c(c2)OCO3)nc1-c1ccc2c(c1)CCN2C(=O)c1cccc(F)c1 | -4.6% | ? | ? | -20.7% | 0.3% | /
O=c1cc(O)c2sc(Nc3ccc(F)cc3)nc2[nH]1 | -11.5% | -3.4% | 12.6µM* | 23.4% | -2.9% | 0.8
OCC1OC([S-])[C@H](O)C(O)C1O.[Au+] (stereo partly specified) | -10.6% | / | / | / | / | /
CCOC(=O)C1=C(C)NC2=C(C(=O)CCC2)C1c1cn(Cc2ccc(Cl)cc2Cl)nc1-c1ccccc1 (stereo unspecified) | 1.0% | 1.0% | ? | 6.1% | 2.5% | 2.1 | PR8 titer=8
CC(=O)[O][Al][O]C(C)=O | 3.8% | / | / | / | / | /
C(=N\N1CCN(Cc2cccc3ccccc23)CC1)/c1cccnc1 | 7.3% | ? | 10µM* | 0.0% | 8.0% | -5.1
Cc1ccccc1NC(=O)CCS(=O)(=O)c1cccc2nonc12 | -1.7% | 0.0% | 4.4% | -17.1% | 12.7% | /
COCCNC(=O)CCc1ccc(S(=O)(=O)Nc2ccc(C)cc2)cc1 | -11.8% | 4.8% | 15.8µM* | -6.5% | -0.6% | -20.7
CC1CCC(NC(=O)c2ccc(CS(=O)(=O)c3c(Cl)cccc3Cl)o2)CC1 (stereo unspecified) | -4.3% | / | / | / | / | /

Screens as filed in PubChem.
